PubChem BioAssay AID687011 (National Center for Advancing Translational Sciences (NCATS), 2013)
The source made the active and inactive calls.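 Rule for the calls: active = significant body weight gain in treated spinal muscular atrophy model mice compared with vehicle-treated controls; inactive = no significant body weight gain.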

Test: Extended Characterization of SMN2 Inhibitors: Body Weight Studies
Conditions: SMNdelta7 SMA mice, 50 mg/kg ip
Excerpt: Spinal muscular atrophy (SMA) is caused by insufficient levels of the survival motor neuron protein SMN. The SMN locus on chromosome 5q13 contains two inverted copies of SMN called SMN1 and SMN2 which are 99% identical at the amino acid level. SMN1 is a fully functional protein and SMN2 skips exon 7 90% of the time. Skipping of exon 7 produces non-functional protein product. 10% of the SMN2 protein includes exon 7 and is fully functional. In the SMA disease state, mutations in the SMN1 locus are the cause of the disease state. Because only 10% of SMN2 is of the fully functional form, it is not sufficient to overcome the deficiency produced by the loss of the SMN1 product. A therapy that either increase the amount of SMN2 product made or to increase the inclusion of exon 7 has been proposed for the treatment of SMA. We have previously filed a probe report and have now done further SAR and further characterized the resulting compounds in mice studies. Here we tested the new compound to see if there was an improval in body weight when administered to SMNdelta7 SMA mice. NIH Chemical Genomics Center [NCGC] NIH Molecular Libraries Probe Production centers Network [MLPCN] MLPCN Grant: R03 MH084179 Assay Submitter (PI): Elliot Androphy […]

SMILES	outcome
O=C(O)C1CCN(c2ncc(-c3ccc4c(c3)OCCCO4)s2)CC1	active; yes
